{
  "source": "PubChem BioAssay AID463173",
  "about": "(ICCB-Longwood Screening Facility, Harvard Medical School, 2010)",
  "note": "Hit rate of the full screen: of about 52,000 compounds, about 1,700 (3.3%) were called active. This excerpt belongs to a sample that is enriched for actives. Unmarked numbers belong to inactive results. No stated cut-off is given here; in the data, active means survival mostly below about 52% (no sharp cut-off); inactive means mostly above about 56%.",
  "data": [
    {"system": "Wild type", "test": "S. aureus survival, RN4220 and DeltatarO strains – OD600, teichoic acid synthesis inhibitors, primary screen (AID 463173)", "conditions": "S. aureus RN4220 wild type/DeltatarO growth, OD600, 18 h, hits give low values, screened at 18.75 µg/mL (by protocol)", "values": [
      {"compound": "COc1ccc(Cn2c(CNS(=O)(=O)c3ccc4c(c3)CCCC4)nc3cccnc32)cc1", "survival": "133%"},
      {"compound": "COC(=O)c1sc(-c2ccccc2)cc1NC(=O)c1cccc(F)c1", "survival": "87%"},
      {"compound": "C=CCN1C=C/C(=C\\C=C(C#N)C#N)c2ccccc21", "survival": "102%"},
      {"compound": "Cc1cc(Nc2ccc(Br)c(C)c2)n2nc(-c3ccco3)nc2n1", "survival": "-6% (active)"},
      {"compound": "CCc1ccc(NC(=O)Cn2c(=O)ccc3cc(S(=O)(=O)N4CCCC4)ccc32)cc1", "survival": "148%"},
      {"compound": "O=C(CCCn1c(=O)c2cccn2c2ccccc21)NCc1ccccc1Br", "survival": "55%"},
      {"compound": "Cc1ccc(C(=O)Nc2cccc3cccnc23)cc1Cl", "survival": "75%"},
      {"compound": "CC(C)c1ccc(Nc2c(-c3ccsc3)nc3ccc(Cl)cn23)cc1", "survival": "95%"},
      {"compound": "Cc1ccc(-c2nnc(SCC(=O)c3ccc(Cl)cc3)n2-c2ccccc2)cc1", "survival": "94%"},
      {"compound": "Cc1cccc(NC(=O)N2CCN(C(=O)c3nsc4ccccc34)CC2)c1C", "survival": "72%"},
      {"compound": "Cc1cccc(NC(=O)c2ccc3c(c2)CCN3S(=O)(=O)c2ccccc2)c1C", "survival": "84%"},
      {"compound": "CCCCOc1ccccc1Cn1c(=O)sc2ccccc21", "survival": "-4% (active)"},
      {"compound": "CCOC(=O)c1sc(NC(=O)c2cc3nc(-c4ccccc4)cc(C(F)(F)F)n3n2)c(C(=O)OCC)c1C", "survival": "63%"},
      {"compound": "Cc1ccc(NC(=O)Cn2c(=O)n(CCCCC(=O)NCc3ccccc3Cl)c(=O)c3ccccc32)cc1C", "survival": "74%"},
      {"compound": "CCN(Cc1ccccc1)S(=O)(=O)c1ccc(F)c(C(=O)Nc2cc(C)ccc2OC)c1", "survival": "120%"},
      {"compound": "Cc1nn2c(C)c(C(=O)NCc3ccc(OC(C)C)cc3)cnc2c1-c1ccc(F)cc1", "survival": "76%"},
      {"compound": "CCOC(=O)c1c(S(=O)(=O)NCC(=O)N2CCN(c3ccccc3)CC2)c(C)n(C)c1C", "survival": "112%"},
      {"compound": "CC(=O)c1cc2c(cc1N/C(=N/S(=O)(=O)c1ccc(C)cc1)c1ccc(Cl)cc1)OCO2", "survival": "10% (active)"},
      {"compound": "Cn1c(-c2cccc(Br)c2)cnc1NCc1cccc(F)c1", "survival": "27%"},
      {"compound": "CCCCN(CC)Cc1ccc(CNS(=O)(=O)c2cc3c(cc2Cl)NC(=O)CO3)o1", "survival": "-3% (active)"},
      {"compound": "CCOC(=O)c1ccc(NC(=O)CSc2cn(CC(=O)N3CCCC3)c3ccccc23)cc1", "survival": "89%"},
      {"compound": "CCOc1ccc(-n2c(SCC(=O)Nc3cc(C)on3)nc3c([nH]c4ccccc43)c2=O)cc1", "survival": "69%"},
      {"compound": "COC(=O)CSc1n[nH]c(CNc2cccc(C)c2)n1", "survival": "108%"},
      {"compound": "CCCCn1cnc2cc(NCc3ccccc3Cl)ccc21", "survival": "-16% (active)"},
      {"compound": "Cc1ccc(S(=O)(=O)NCCc2cn3ccsc3n2)cc1", "survival": "57%"},
      {"compound": "COc1ccc(C(=O)Nc2ccccc2-c2nc(-c3ccc(OC)cc3)no2)cc1", "survival": "89%"},
      {"compound": "Cc1ccc(OCCn2cc(C(=O)C3CCCCC3)c3ccccc32)cc1", "survival": "1% (active)"},
      {"compound": "COCCNC(=O)c1ccc2c(=O)n(CCOC)c(SCC(=O)c3c[nH]c4ccccc34)nc2c1", "survival": "-1% (active)"},
      {"compound": "Cc1cc(C)n(-c2nc3ccccc3nc2N2CCN(c3cccc(C(F)(F)F)c3)CC2)n1", "survival": "88%"},
      {"compound": "CC(C)(C)c1ccc(S(=O)(=O)N2CCC(c3ccncc3)CC2)cc1", "survival": "120%"},
      {"compound": "Cc1ccc(CCNC(=O)Cn2ncc3c([nH]c4ccccc43)c2=O)cc1", "survival": "66%"},
      {"compound": "Clc1ccc(NCc2nc3ccccc3n2CCOc2ccccc2)cc1", "survival": "74%"},
      {"compound": "COc1ccc(NC(=O)C2=C(C)C(=O)OC23CCN(C(C)C)CC3)cc1Cl", "survival": "77%"},
      {"compound": "COc1ccc(NC(=O)C(CC(C)C)NC(=O)C2CCCCC2)c(OC)c1", "note": "(stereo not drawn)", "survival": "63%"},
      {"compound": "Cc1ccc(Cl)cc1N1CCN(CCNC(=O)Nc2ccc(Cl)cc2)CC1", "survival": "-6% (active)"},
      {"compound": "COc1ccc(NC(=S)N(Cc2ccco2)Cc2cc3cc(C)c(C)cc3[nH]c2=O)cc1", "survival": "103%"},
      {"compound": "Cn1c(=O)c2c(nc3n(-c4ccc(O)cc4)c(-c4ccc(Br)cc4)cn23)n(C)c1=O", "survival": "142%"},
      {"compound": "Cc1oc(-c2cccc(Cl)c2)nc1CN1CCC(C(=O)NC(C)C)CC1", "survival": "92%"},
      {"compound": "Cc1ccc(Nc2cc(-c3ccccc3)nc(C)n2)cc1", "survival": "37%"},
      {"compound": "CCCS(=O)(=O)NCCc1sc2nc(-c3ccc(F)cc3)nn2c1C", "survival": "60%"},
      {"compound": "CC(C)CC(=O)n1nc(-c2ccco2)nc1NCc1ccc(Cl)cc1", "survival": "83%"},
      {"compound": "CCOc1cc(C2NC(=O)c3c(sc4c3CCN(C)C4)N2)ccc1OC(=O)c1ccc(Br)cc1", "note": "(stereo not drawn)", "survival": "71%"},
      {"compound": "CCCCN(C)C(=O)c1ccc2c(c1)N(Cc1cccc(Cl)c1)C(=O)c1ccccc1S2=O", "note": "(stereo not drawn)", "survival": "124%"},
      {"compound": "CCCN(C(=O)c1c(C)oc2ncn(CC(C)C)c(=O)c12)c1ccccc1C", "survival": "59%"},
      {"compound": "Cc1ccc(NS(=O)(=O)c2ccc3c(c2)NC(=O)CCS3)c(Br)c1", "survival": "-3% (active)"},
      {"compound": "COc1ccc(CNCc2ccc3c(c2)n(C)c(=O)n3C)cc1", "survival": "90%"},
      {"compound": "CCN(C(=O)c1cc2c(s1)-c1c(C)cccc1OC2)c1ccccc1F", "survival": "96%"},
      {"compound": "CCOC(=O)c1scc(-c2ccc(C)cc2)c1S(=O)(=O)Nc1cc(Cl)ccc1OC", "survival": "-6% (active)"},
      {"compound": "CCCN1C2CCCC1CC(NC(=O)c1ccc(F)cc1)C2", "note": "(stereo not drawn)", "survival": "108%"},
      {"compound": "CCOc1ccc(NC(=O)c2c(NC(=O)Cc3ccccc3)sc3c2CCCC3)cc1", "survival": "69%"},
      {"compound": "CCc1ccccc1NC(=O)c1sc2nc3n(c(=O)c2c1C)CCC3", "survival": "90%"},
      {"compound": "COC(=O)c1ccccc1NC(=O)C1=C(C)C(=O)OC12CCC(C)CC2", "note": "(stereo not drawn)", "survival": "-6% (active)"},
      {"compound": "CCOc1cc(C)c(C(C)C)cc1S(=O)(=O)n1ccnc1CC", "survival": "-11% (active)"},
      {"compound": "COc1ccc(CNC(=O)C(CC(C)C)N2Cc3ccccc3C2=O)cc1", "note": "(stereo not drawn)", "survival": "134%"},
      {"compound": "COc1ccc(OC)c(NC(=O)CSC2=Nc3ccccc3C3=NC(CCC(=O)NCc4ccccc4)C(=O)N23)c1", "note": "(stereo not drawn)", "survival": "-3% (active)"},
      {"compound": "COc1ccc(S(=O)(=O)NCCc2cn3ccsc3n2)cc1", "survival": "82%"},
      {"compound": "Cc1cc(OCCCn2c(CCNC(=O)C3CCCCC3)nc3ccccc32)ccc1Cl", "survival": "0% (active)"},
      {"compound": "CN(C(=O)CCc1nc(-c2ccccc2F)no1)c1ccc(Cl)cc1", "survival": "68%"},
      {"compound": "Cc1ccccc1-c1nc(CS(=O)CC(=O)NCCc2ccc(Cl)cc2)c(C)o1", "note": "(stereo not drawn)", "survival": "128%"},
      {"compound": "CCc1ccccc1NC(=O)Cn1cc(S(=O)(=O)N2CCCC2)c(S(=O)(=O)N2CCCC2)c1", "survival": "68%"},
      {"compound": "COc1ccc(OCCn2c(C3CC(=O)N(c4ccc(F)cc4)C3)nc3ccccc32)cc1", "note": "(stereo not drawn)", "survival": "84%"},
      {"compound": "CCN(C(=O)C(NS(=O)(=O)c1cccc2nsnc12)c1ccccc1)c1ccccc1", "note": "(stereo not drawn)", "survival": "117%"},
      {"compound": "CCCN(C(=O)c1nn(-c2ccc(OC)c(Cl)c2)c(=O)c2c1c1ccccc1n2C)c1ccccc1F", "survival": "74%"},
      {"compound": "COc1ccc(C)cc1NC(=O)C(=O)NCC1(c2ccccc2)CCCC1", "survival": "94%"},
      {"compound": "CCC(Oc1ccc(F)cc1)C(=O)Nc1cc(-c2ccc(C)cc2)no1", "note": "(stereo not drawn)", "survival": "64%"},
      {"compound": "CCc1ccccc1NC(=O)CSc1nnc(CC)c(CC)n1", "survival": "74%"},
      {"compound": "O=C(c1ccc(F)cc1)N1c2ncnn2C2(CCCCC2)[C@@H]2CCCC[C@@H]21", "survival": "82%"},
      {"compound": "CCOC(=O)c1sc2sc(C(=O)OCC)c(CN(CC)CC)c2c1CN(CC)CC", "survival": "94%"},
      {"compound": "CCc1ccccc1N(C)C(=O)C1CCCN(c2ncnc3c2nc2n3CCCCC2)C1", "note": "(stereo not drawn)", "survival": "75%"},
      {"compound": "CCC(C(=O)Nc1cc(C)ccc1OC)n1nnc(C(=O)OC)c1C(=O)OC", "note": "(stereo not drawn)", "survival": "89%"},
      {"compound": "CCOc1ccc(NC(=O)Cn2nc(Cc3ccncc3)c3ccccc3c2=O)cc1", "survival": "108%"},
      {"compound": "COC(=O)c1cc(NC(=O)[C@H](CCS(C)(=O)=O)N2Cc3ccccc3C2=O)cc(C(=O)OC)c1", "survival": "87%"},
      {"compound": "COc1ccc2[nH]cc(CCN=C(NC(=O)c3ccccc3C)Nc3nc(C)cc(C)n3)c2c1", "survival": "41%"},
      {"compound": "Cc1ccc(Cl)cc1N1CCN(C(=O)CCS(=O)(=O)c2cc(Br)cc3c2N(C(=O)C2CC2)CC3)CC1", "survival": "80%"},
      {"compound": "COCCNC(=O)c1ccc2c(=O)n(CCc3ccccc3)c(SCC(=O)CC(=O)OC)nc2c1", "survival": "78%"},
      {"compound": "CCC(=O)n1nc(-c2ccc(OC)cc2)nc1SC", "survival": "100%"},
      {"compound": "COc1ccc2c(c1)c1c(c(=O)n(Cc3ccccc3)c(=O)n1CC(=O)Nc1c(C)cccc1C)n2C", "survival": "81%"},
      {"compound": "O=C(NCCCN1CCCCC1)c1[nH]c2ccccc2c1Sc1ccc(Cl)cc1", "survival": "-1% (active)"},
      {"compound": "CCOC(=O)CNC(=O)c1cc2c(=O)oc3ccccc3c2s1", "survival": "146%"},
      {"compound": "C=CCN1C2=NCCCN2c2ccccc21", "survival": "113%"},
      {"compound": "Cc1ccc(-c2nnn3c2nc(NC2CCC(C)CC2)c2ccccc23)cc1", "note": "(stereo not drawn)", "survival": "4% (active)"},
      {"compound": "CCc1ccc(O)c(C(=O)c2cnc3cc(-c4ccc(C)cc4)nn3c2)c1", "survival": "66%"},
      {"compound": "CCOc1ccc(OCC)c(S(=O)(=O)N2CCC(C)CC2)c1", "survival": "102%"},
      {"compound": "COc1ccc(Cl)cc1NC(=O)CCC(=O)N1CCOc2ccccc21", "survival": "83%"},
      {"compound": "COc1ccc(-c2oc3ncn4nc(COc5cccc(C)c5C)nc4c3c2-c2ccc(OC)cc2)cc1", "survival": "77%"},
      {"compound": "CCOc1cc(Cl)c(S(=O)(=O)n2cc(C)nc2CC)cc1Cl", "survival": "-7% (active)"},
      {"compound": "N#CC(C#N)C(CC(=O)c1ccccc1)c1ccc2c(c1)OCO2", "note": "(stereo not drawn)", "survival": "111%"},
      {"compound": "COCCCNC(=O)CSc1nc2c(sc3ccccc32)c(=O)n1CCc1ccc(OC)c(OC)c1", "survival": "-6% (active)"}
    ]}
  ]
}
